Experimental data from PubChem BioAssay AID1159580 (chemical genetic matrix, 2015).
Several values for one entry are separate records, joined by “and”; a condition that tells them apart may be missing. Equal values may be shown once. The whole screen tested about 5,500 compounds, of which about 2,000 (36%) were called active. Not shown: some 18% with an inconclusive outcome. No stated cut-off is given here; in the data, active means normalized growth mostly below about 0.91 (no sharp cut-off); inconclusive means no clear call, values can overlap the other calls; inactive means mostly above about 0.92. This is one part of the list.

Experiment: chemical genetic growth profiling, strain panel (AID 1159580);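 further: tested at 20 µM; growth read once vehicle control cultures reached saturation at 30 °C; 1 = growth at the plate median or of vehicle wells; lower values mean less growth of the strain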
Conditions: growth OD

Measured: normalized growth

Cc1cccc(C)c1NC1=NCCCS1
inactive: S. cerevisiae deletion strains, locus YJR075W, strain HOC1, active compounds read low 1.03 | S. cerevisiae deletion strains, locus YKL009W, strain mrt4, active compounds read low 0.968 | S. cerevisiae deletion strains, locus YKL068W, active compounds read low 0.977 | S. cerevisiae deletion strains, locus YKL085W, strain MDH1 (second series), active compounds read low 0.976 | S. cerevisiae deletion strains, locus YKL085W, strain MDH1, active compounds read low 0.976 | S. cerevisiae deletion strains, locus YKL160W, strain elf1, active compounds read low 1 | S. cerevisiae deletion strains, locus YKL190W, strain CNB1, active compounds read low 1.01 | S. cerevisiae deletion strains, locus YKR001C, strain vps1, active compounds read low 1 | S. cerevisiae deletion strains, locus YKR026C, strain gcn3, active compounds read low 1 | S. cerevisiae deletion strains, locus YKR091W, strain srl3, active compounds read low 1.01 | S. cerevisiae deletion strains, locus YLL001W, strain dnm1, active compounds read low 0.959 | S. cerevisiae deletion strains, locus YLL026W, active compounds read low 1 | S. cerevisiae deletion strains, locus YLL041C, strain sdh2, active compounds read low 1.02 | S. cerevisiae deletion strains, locus YLR027C, strain aat2, active compounds read low 1.01 | S. cerevisiae deletion strains, locus YLR039C, strain RIC1, active compounds read low 0.997 | S. cerevisiae deletion strains, locus YLR058C, strain SHM2, active compounds read low 0.996 | S. cerevisiae deletion strains, locus YLR102C, strain apc9, active compounds read low 0.989 | S. cerevisiae deletion strains, locus YLR113W, strain HOG1, active compounds read low 1.04 | S. cerevisiae deletion strains, locus YLR221C, strain rsa3, active compounds read low 0.994 | S. cerevisiae deletion strains, locus YLR258W, strain gsy2, active compounds read low 0.995 | S. cerevisiae deletion strains, locus YLR262C, strain YPT6 (second series), active compounds read low 1.03 | S. cerevisiae deletion strains, locus YLR262C, strain YPT6, active compounds read low 0.985 | S. cerevisiae deletion strains, locus YLR268W, strain sec22, active compounds read low 0.978 | S. cerevisiae deletion strains, locus YLR320W, strain mms22, active compounds read low 0.994 | S. cerevisiae deletion strains, locus YLR330W, strain CHS5, active compounds read low 0.991 | S. cerevisiae deletion strains, locus YLR342W, strain FKS1 (second series), active compounds read low 0.981 | S. cerevisiae deletion strains, locus YLR342W, strain FKS1, active compounds read low 0.998 | S. cerevisiae deletion strains, locus YLR357W, strain rsc2, active compounds read low 0.999 | S. cerevisiae deletion strains, locus YLR370C, strain arc18, active compounds read low 1.03 | S. cerevisiae deletion strains, locus YLR371W, strain rom2, active compounds read low 0.986 | S. cerevisiae deletion strains, locus YLR384C, strain iki3, active compounds read low 0.993 | S. cerevisiae deletion strains, locus YLR418C, strain cdc73, active compounds read low 0.986 | S. cerevisiae deletion strains, locus YML016C, strain PPZ1, active compounds read low 0.998 | S. cerevisiae deletion strains, locus YML032C, strain rad52, active compounds read low 0.998 | S. cerevisiae deletion strains, locus YML120C, strain ndi1, active compounds read low 1.01 | S. cerevisiae deletion strains, locus YML124C, strain tub3, active compounds read low 0.996 | S. cerevisiae deletion strains, locus YMR058W, strain fet3, active compounds read low 1.02 | S. cerevisiae deletion strains, locus YMR078C, strain ctf18, active compounds read low 0.98 | S. cerevisiae deletion strains, locus YMR125W, strain sto1, active compounds read low 0.986 | S. cerevisiae deletion strains, locus YMR129W, active compounds read low 1 | S. cerevisiae deletion strains, locus YMR205C, strain PFK2, active compounds read low 1.01 | S. cerevisiae deletion strains, locus YMR223W, strain ubp8, active compounds read low 0.969 | S. cerevisiae deletion strains, locus YMR231W, strain pep5, active compounds read low 1 | S. cerevisiae deletion strains, locus YMR307W, strain GAS1, active compounds read low 0.988 and 1 | S. cerevisiae deletion strains, locus YNL067W, strain RPL9B, active compounds read low 1.04 | S. cerevisiae deletion strains, locus YNL071W, strain lat1, active compounds read low 1.01 | S. cerevisiae deletion strains, locus YNL128W, strain TEP1, active compounds read low 0.991 | S. cerevisiae deletion strains, locus YNL153C, strain GIM3, active compounds read low 1.06 and 0.996 | S. cerevisiae deletion strains, locus YNL175C, strain NOP13, active compounds read low 0.988 | S. cerevisiae deletion strains, locus YNL183C, strain NPR1, active compounds read low 0.96 | S. cerevisiae deletion strains, locus YNL197C, strain WHI3, active compounds read low 1.01 | S. cerevisiae deletion strains, locus YNL209W, strain ssb2, active compounds read low 1.01 | S. cerevisiae deletion strains, locus YNL224C, strain SQS1, active compounds read low 1 | S. cerevisiae deletion strains, locus YNL233W, strain BNI4, active compounds read low 1.04 | S. cerevisiae deletion strains, locus YNL248C, strain rpa49, active compounds read low 0.997 | S. cerevisiae deletion strains, locus YNL250W, strain rad50, active compounds read low 0.926 | S. cerevisiae deletion strains, locus YNL271C, strain bni1, active compounds read low 0.985 | S. cerevisiae deletion strains, locus YNL298W, strain CLA4, active compounds read low 0.98 | S. cerevisiae deletion strains, locus YNL307C, strain MCK1, active compounds read low 0.983 | S. cerevisiae deletion strains, locus YNL322C, strain KRE1 (second series), active compounds read low 1.01 | S. cerevisiae deletion strains, locus YNL322C, strain KRE1, active compounds read low 1.01 | S. cerevisiae deletion strains, locus YNR049C, strain mso1, active compounds read low 0.999 | S. cerevisiae deletion strains, locus YNR052C, strain pop2, active compounds read low 0.974 | S. cerevisiae deletion strains, locus YOL006C, strain TOP1, active compounds read low 1.08 | S. cerevisiae deletion strains, locus YOL012C, strain htz1 1.34 | S. cerevisiae deletion strains, locus YOL147C, strain pex11, active compounds read low 0.984 | S. cerevisiae deletion strains, locus YOR001W, strain rrp6, active compounds read low 1.02 | S. cerevisiae deletion strains, locus YOR061W, strain CKA2, active compounds read low 1 | S. cerevisiae deletion strains, locus YOR069W, strain VPS5, active compounds read low 0.99 | S. cerevisiae deletion strains, locus YOR070C, strain gyp1, active compounds read low 1.01 | S. cerevisiae deletion strains, locus YOR080W, strain dia2, active compounds read low 0.999 | S. cerevisiae deletion strains, locus YOR083W, strain WHI5 (second series), active compounds read low 0.998 | S. cerevisiae deletion strains, locus YOR083W, strain WHI5, active compounds read low 1 | S. cerevisiae deletion strains, locus YOR106W, strain vam3, active compounds read low 1.04 | S. cerevisiae deletion strains, locus YOR136W, strain idh2, active compounds read low 0.995 | S. cerevisiae deletion strains, locus YOR144C, strain elg1, active compounds read low 0.994 | S. cerevisiae deletion strains, locus YOR184W, strain ser1, active compounds read low 0.976 | S. cerevisiae deletion strains, locus YOR231W, strain MKK1, active compounds read low 1.02 | S. cerevisiae deletion strains, locus YOR265W, strain rbl2, active compounds read low 1.01 | S. cerevisiae deletion strains, locus YOR270C, strain vph1, active compounds read low 1.03 | S. cerevisiae deletion strains, locus YOR290C, strain snf2, active compounds read low 1.01 | S. cerevisiae deletion strains, locus YOR316C, strain cot1, active compounds read low 0.99 | S. cerevisiae deletion strains, locus YPL051W, strain arl3, active compounds read low 0.999 | S. cerevisiae deletion strains, locus YPL055C, strain LGE1, active compounds read low 1.1 | S. cerevisiae deletion strains, locus YPL078C, strain atp4, active compounds read low 1.02 | S. cerevisiae deletion strains, locus YPL106C, strain sse1, active compounds read low 1.01 | S. cerevisiae deletion strains, locus YPL240C, strain hsp82, active compounds read low 0.999 | S. cerevisiae deletion strains, locus YPL241C, strain CIN2, active compounds read low 1.01 | S. cerevisiae deletion strains, locus YPL256C, strain CLN2, active compounds read low 1.04 | S. cerevisiae deletion strains, locus YPR119W, strain clb2, active compounds read low 0.985 | S. cerevisiae deletion strains, locus YPR141C, strain kar3, active compounds read low 0.982 | S. cerevisiae deletion strains, locus YPR163C, strain tif3, active compounds read low 0.979 | S. cerevisiae deletion strains, locus YPR167C, strain met16, active compounds read low 0.992 | S. cerevisiae deletion strains, strain wtn01, active compounds read low 0.973 | S. cerevisiae strains, strain wild type, active compounds read low 1
